Rows were chosen to be rich in hits. Some 12% of all compounds tested hit in one or more screens of this group.
PLK1 PBD inh – PLK1 (human) polo-box domain binding inhibition; Plk1 PBD binding of FITC phosphopeptide, fluorescence polarization; Potency, µM, inactives show max response, negative = inhibition, hits mostly inhibitors; 2.8% of 360,000 active; AID 720504; further: series mostly up to about 57 µM; on the % scale 0 is the no-effect control and ±100 the full control effect; nearly all actives have a fitted effect of over 65% in size
JMJD2A Tudor – blocks the human JMJD2A Tudor domain; O75164; 4.4% of 390,000 active; AlphaScreen JMJD2A-Tudor / H3K4me3 peptide binding; Potency, µM (titrated, usually from 114 µM), for the others: top-dose activity change, negative = inhibition, usual class: inhibitors; AID 504339; further: on the % scale 0 is the no-effect control and ±100 the full control effect; nearly all actives have a fitted effect of over 50% in size
Sfp inh – Sfp phosphopantetheinyl transferase inhibition; 3.5% of 310,000 active; Potency, µM, for the others: largest response in the series, negative = inhibition, usual class: inhibitors; Biochemical Sfp PPTase activity, qHTS;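 further: the enzyme is Sfp with the accession as filed and its product quenches rhodamine fluorescence; 0% = enzyme reaction without inhibitor and -100% = no enzyme wells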
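Fluorescence-quenching assay: 15 nM Sfp-PPTase preincubated 15 min at room temperature with compound, then 5 uM rhodamine-CoA and 12.5 uM BHQ-2-labelled YbbR peptide added. Fluorescence (ex 525/em 598 nm) read at start and after 30 min; difference gives rate.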
HP1b binding inh – inhibitors of HP1-beta chromodomain binding to methylated histone tails. AlphaScreen HP1-beta / biotin-H3K9me3 peptide binding. Potency, µM (doses to about 114 µM), inactives show at the highest dose activity change, negative = inhibition, usual class: inhibitors. 0.56% of 390,000 active; further: nearly all actives have a fitted effect of over 70% in size
Target sequence (P83916 whole entry, looked up): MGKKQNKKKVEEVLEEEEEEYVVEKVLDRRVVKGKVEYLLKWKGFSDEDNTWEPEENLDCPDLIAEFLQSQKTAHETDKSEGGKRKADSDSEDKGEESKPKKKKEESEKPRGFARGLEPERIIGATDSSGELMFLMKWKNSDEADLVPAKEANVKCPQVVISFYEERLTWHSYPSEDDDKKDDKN
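HP1-beta protein (50 nM final) preincubated 30 min at room temperature with biotinylated H3(1-18)K9me3 peptide (50 nM) in PBS pH 7.4, 0.01% Tween-20, then compound added for 30 min. AlphaScreen streptavidin donor/nickel chelate acceptor beads (10 ug/mL final), 30 min dark, luminescence read.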
G9a block – inhibitors of human histone lysine methyltransferase G9a | Q96KQ7 | AID 504332 | 8.8% of 350,000 active | G9a H3K9 monomethylation, AlphaScreen, 2 h | Potency, µM (top dose mostly 102 µM), inactives show at the top dose activity, negative = inhibition, actives largely listed as inhibitors; further: on the % scale 0 is the no-effect control and ±100 the full control effect; nearly all actives have a fitted effect of over 75% in size
Target sequence (Q96KQ7 913-1193 limits assumed): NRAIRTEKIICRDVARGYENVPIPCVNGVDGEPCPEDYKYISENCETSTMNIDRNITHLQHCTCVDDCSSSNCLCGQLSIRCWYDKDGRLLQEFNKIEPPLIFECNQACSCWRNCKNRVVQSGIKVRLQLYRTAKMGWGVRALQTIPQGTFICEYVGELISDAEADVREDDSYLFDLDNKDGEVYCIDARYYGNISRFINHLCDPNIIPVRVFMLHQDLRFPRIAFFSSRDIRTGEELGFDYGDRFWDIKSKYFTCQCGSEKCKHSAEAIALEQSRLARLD
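Enzyme 20 nM + cpd, 15 min RT; add b-H3K9 pep 500 nM / SAM 20 uM; 2 h RT; anti-H3K9me1 Ab 0.5 ug/mL + SA donor / anti-rabbit acceptor beads 20 ug/mL each, 10 min; AlphaScreen read.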
BAZ2B inh – BAZ2B (human) inhibition; 4.4% of 360,000 active; Potency, µM (highest dose often 114 µM), for the others: at the top dose activity change, negative = inhibition, most hits filed as inhibitors; AlphaScreen BAZ2B-H3K14Ac peptide displacement; Q9UIF8; further: on the % scale 0 is the no-effect control and ±100 the full control effect; nearly all actives have a fitted effect of over 60% in size
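AlphaScreen displacement of biotin-H3(5-23)K14Ac peptide (50 nM final) from BAZ2B (50 nM final) in PBS pH 7.4, 0.01% Tween-20; complex preformed 30 min RT, then compounds (top 110 uM) 30 min RT, beads 20 min dark.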
The depositor's hits bear a star; [ ] = dose if it differs, or a comment. The call rests on the fitted dose curve; in most records, active means well fitted curve in the direction sought with a large enough effect; inconclusive means small, poorly fitted or top-dose-only effect, or another doubt; inactive means no such curve, though single readings can be large; an effect the other way counts as inactive or inconclusive. Potency means the concentration at half of the fitted maximal effect.

Results for CCOC(=O)c1cc(-c2ccco2)nn1-c1ccc(C)cc1 ?
PLK1 PBD inh: -9%; JMJD2A Tudor: -30%; Sfp inh: inconclusive; HP1b binding inh: -23%; G9a block: 40µM*; BAZ2B inh: inconclusive

Results for COc1ccc(NC(=O)N2CCCC3(CCN(C(=O)c4cccn4C)CC3)C2)cc1 ?
Sfp inh: 3%; G9a block: 10%[12.7 µM]

What do the screens show for `Cc1c(Cl)cccc1-c1ccc(C(=O)Nc2ccc(F)cc2)o1`?
JMJD2A Tudor: 12%; HP1b binding inh: 22%; G9a block: -49%[59 µM]; BAZ2B inh: inconclusive

Results for COc1ccc(CNS(=O)(=O)c2cc(C(=O)Nc3cc(Cl)cc(Cl)c3)ccc2F)cc1 ?
JMJD2A Tudor: -16%; HP1b binding inh: 26%; G9a block: 1%[59 µM]; BAZ2B inh: 1%

Results for O=C(CSc1nnc(NC(=O)C2CC2)s1)NCc1cccs1 ?
PLK1 PBD inh: 1%; JMJD2A Tudor: -6%; Sfp inh: 10%; HP1b binding inh: 37%; G9a block: 13%; BAZ2B inh: -12%

How did Cc1ccc(C2=NNC3(CCOC(C)(C)C3)S2)cc1 (stereo not drawn) do in these assays?
PLK1 PBD inh: -11%; JMJD2A Tudor: inconclusive; Sfp inh: -1%; HP1b binding inh: -30%; G9a block: 28µM*; BAZ2B inh: -36%

How did Cc1c(Br)c([N+](=O)[O-])nn1CC(=O)Nc1sc2c(c1C(=O)OC(C)C)CCCC2 do in these assays?
PLK1 PBD inh: 19µM*; JMJD2A Tudor: -16%; Sfp inh: -7%; HP1b binding inh: -17%; G9a block: inconclusive; BAZ2B inh: 6%

How did CCc1nn2c(=O)cc(COc3ccc(/C=C(\C#N)C(=O)Nc4ccc(F)cc4)cc3OC)nc2s1 do in these assays?
JMJD2A Tudor: 3%; HP1b binding inh: 50%; G9a block: 22%[59 µM]; BAZ2B inh: -3%

What do the screens show for `CCOC(=O)c1ccc(-n2c(C)ccc2C)cc1`?
PLK1 PBD inh: 0%; JMJD2A Tudor: -6%; Sfp inh: -14%; HP1b binding inh: 40%; G9a block: -12%[59 µM]; BAZ2B inh: -4%

What do the screens show for `O=c1c2cc(N3CCOCC3)ccc2[nH]c(=S)n1Cc1ccccn1`?
PLK1 PBD inh: -10%; JMJD2A Tudor: 28µM*; Sfp inh: 20µM*; HP1b binding inh: 40%; G9a block: inconclusive; BAZ2B inh: -35%

How did COc1ccccc1NS(=O)(=O)c1cc(NC(=O)Nc2ccccc2)ccc1N1CCCCC1 do in these assays?
PLK1 PBD inh: inconclusive; JMJD2A Tudor: -31%; Sfp inh: inconclusive; HP1b binding inh: inconclusive; G9a block: 10µM*; BAZ2B inh: -10%

Results for CCN1CCN(c2cc(C)c3cc(NC(=S)N4CCCCC4)ccc3n2)CC1 ?
PLK1 PBD inh: -6%; JMJD2A Tudor: -35%; Sfp inh: -10%; HP1b binding inh: -13%; G9a block: 45µM*; BAZ2B inh: -32%

How did Cc1ccc(OCc2cc(C(=O)N3CCc4[nH]cnc4C3c3ccccn3)no2)cc1C (stereo not drawn) do in these assays?
PLK1 PBD inh: 1%; JMJD2A Tudor: inconclusive; Sfp inh: 10%; HP1b binding inh: 9%; G9a block: 71µM*; BAZ2B inh: inconclusive

Results for CC1CCc2c(sc(/N=C/c3cccnc3)c2C(N)=O)C1 (stereo not drawn) ?
PLK1 PBD inh: inconclusive; JMJD2A Tudor: -6%; Sfp inh: 50µM*; HP1b binding inh: 19%; G9a block: -25%[12.7 µM]; BAZ2B inh: -5%

How did O=C(Nc1ccc2c(c1)OCO2)c1c[nH]c(=O)n(-c2ccc(F)cc2)c1=O do in these assays?
PLK1 PBD inh: -13%; JMJD2A Tudor: inconclusive; Sfp inh: -3%; HP1b binding inh: -32%; G9a block: 56µM*; BAZ2B inh: 35µM*

What do the screens show for `Fc1ccccc1-c1n[nH]c(=S)n1C1CC1`?
Sfp inh: -17%; G9a block: 8.9µM*; BAZ2B inh: -25%

What do the screens show for `O=C(NCCc1ccc(F)cc1)Nc1ccc2c(c1)OCO2`?
PLK1 PBD inh: 8.4µM*; JMJD2A Tudor: -20%; Sfp inh: 4%; HP1b binding inh: -11%; G9a block: -9%; BAZ2B inh: 2%

How did CC(=O)N1CCC[C@@]2(CCN(Cc3ccccc3)C2)C1 do in these assays?
Sfp inh: 24%; G9a block: -2%[12.7 µM]

What do the screens show for `O=C(COc1ccc(F)cc1)NCCc1nc2ccccc2[nH]1`?
JMJD2A Tudor: -18%; HP1b binding inh: 10%; G9a block: 13%[59 µM]; BAZ2B inh: -11%

How did O=C(NNS(=O)(=O)c1ccccc1[N+](=O)[O-])c1cccc([N+](=O)[O-])c1 do in these assays?
PLK1 PBD inh: 17µM*; JMJD2A Tudor: 10µM*; Sfp inh: -6%; HP1b binding inh: 41%; G9a block: -21%; BAZ2B inh: -6%

What do the screens show for `COc1ccc(-c2c(C)nn3c(N4CCN(c5cc(Cl)ccc5C)CC4)cc(C)nc23)cc1OC`?
JMJD2A Tudor: -22%; HP1b binding inh: 21%; G9a block: 3%[59 µM]; BAZ2B inh: -25%

How did O=C(/C=C\c1ccco1)c1ccc(NC(=O)c2ccco2)cc1 do in these assays?
PLK1 PBD inh: -26%; JMJD2A Tudor: 50µM*; Sfp inh: 10µM*; HP1b binding inh: inconclusive; G9a block: 22µM*; BAZ2B inh: 45µM*

How did COC(=O)C(C)Sc1nnc2n(-c3cccc(C)c3)c(=O)c3c4c(sc3n12)CCCC4 (stereo not drawn) do in these assays?
PLK1 PBD inh: 6%; JMJD2A Tudor: -22%; Sfp inh: -9%; HP1b binding inh: 32%; G9a block: 25µM*; BAZ2B inh: 3%

What do the screens show for `Cc1cccc(C(=O)NCCC(=O)NCc2ccccc2Cl)c1`?
PLK1 PBD inh: -2%; JMJD2A Tudor: 2%; HP1b binding inh: 35%; G9a block: 5%[12.7 µM]; BAZ2B inh: 2%

Results for Fc1ccc(C(Nc2ccccn2)c2c[nH]c3ccccc23)cc1 (stereo not drawn) ?
PLK1 PBD inh: 8.4µM*; JMJD2A Tudor: inconclusive; Sfp inh: -12%; HP1b binding inh: -11%; G9a block: 40µM*; BAZ2B inh: -20%

Screening results as filed in PubChem.
